# Test results as given in PubChem BioAssay (NCI).
# About 83,000 compounds went through this panel and 20% of them were active in at least one assay; those are over-represented in the sample as a whole.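 Each cell line was grown in a 96-well plate and treated with one concentration of compound for 48 hours. Values below 10 were considered active.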 Unmarked numbers belong to inactive results. Active and inactive are the calls of the source.
# Key:
# Experiment in all cases: NCI-60 one-dose screen, 48 h (100 = growth as untreated, 0 = no growth, -100 = all killed)
# Conditions in all cases: 10 µM unless noted
# NCI-H23 lung = system: NCI-H23 lung
# NCI-H226 lung = system: NCI-H226 lung
# NCI-H322M lung = system: NCI-H322M lung
# HOP-62 NSCLC = system: HOP-62 NSCLC
# HOP-92 NSCLC = system: HOP-92 NSCLC
# NCI-H522 lung = system: NCI-H522 lung
# A549/ATCC NSCLC = system: A549/ATCC NSCLC
# 786-0 renal = system: 786-0 renal
# COLO 205 colon = system: COLO 205 colon
# DU-145 prostate = system: DU-145 prostate
# K-562 leukemia = system: K-562 leukemia
# MDA-MB-231 breast = system: MDA-MB-231 breast
# RXF 393 renal = system: RXF 393 renal
# SF-268 CNS = system: SF-268 CNS
# SF-295 CNS = system: SF-295 CNS
# SF-539 CNS = system: SF-539 CNS
# UACC-257 melanoma = system: UACC-257 melanoma
# M14 melanoma = system: M14 melanoma
# NCI-H460 lung = system: NCI-H460 lung
# MALME-3M melanoma = system: MALME-3M melanoma
Compound,growth (NCI-H23 lung),growth (NCI-H226 lung),growth (NCI-H322M lung),growth (HOP-62 NSCLC),growth (HOP-92 NSCLC),growth (NCI-H522 lung),growth (A549/ATCC NSCLC),growth (786-0 renal),growth (COLO 205 colon),growth (DU-145 prostate),growth (K-562 leukemia),growth (MDA-MB-231 breast),growth (RXF 393 renal),growth (SF-268 CNS),growth (SF-295 CNS),growth (SF-539 CNS),growth (UACC-257 melanoma),growth (M14 melanoma),growth (NCI-H460 lung),growth (MALME-3M melanoma)
CCOC(=O)c1ccc2c(c1)[n+](=O)c(C(=O)C1CCCS1)c(C(F)(F)F)n2[O-] (stereo not drawn),-87% (active),-54.9% (active),-87.6% (active),-90.6% (active),-83.6% (active),-83.3% (active),-94.9% (active),-92.3% (active),-84.8% (active),-96.5% (active),-52.6% (active),-76.8% (active),-92.3% (active),-89.6% (active),-88% (active),-83.8% (active),-90.4% (active),-96.6% (active),–,–
COc1ccc2c(c1)c(-c1nc(-c3c[nH]c4ncccc34)cs1)cn2CCCN1CCCCC1,73.1%,70.8%,56.4%,–,24.9%,67.6%,41.3%,-75.1% (active),-74.9% (active),46.1%,-58.8% (active),29.3%,35.9%,52.7%,68.2%,-63.6% (active),71.8%,-84.1% (active),5.78% (active),-70.9% (active)
COc1cc(-c2cc(-c3nc4ccccc4[nH]3)[nH]n2)cc(OC)c1OC,41%,14.5%,39.5%,–,52.1%,37.2%,53.6%,57.6%,47.3%,50.4%,4.51% (active),66.2%,49.2%,72.5%,–,74.8%,44%,39.4%,35.5%,28%
CC(=O)O[C@H]1CC[C@]2(C)[C@H]3C(=O)C=C4[C@@H]5C[C@](C)(C(=O)N6CCCNCC6)CC[C@]5(C)CC[C@@]4(C)[C@]3(C)CC[C@H]2C1(C)C,40.1%,76.6%,19.8%,–,31.1%,30%,-52.8% (active),-71.9% (active),-87.7% (active),4.85% (active),-11.3% (active),-84.6% (active),-89.4% (active),69.6%,60.2%,-92.9% (active),75.7%,6.84% (active),-83.8% (active),-71.7% (active)
Cn1cc(-c2csc(-c3cn(C(=O)OC(C)(C)C)c4ccccc34)n2)c2cccnc21,70.4%,91.4%,103%,–,57.1%,-8.18% (active),52.9%,76.6%,64.8%,92.7%,23.3%,65.4%,80.1%,81.6%,48.2%,71.4%,82.9%,54.8%,60.7%,–
CC(C)=CCC[C@](C)(O)[C@H]1CC[C@]2(C)[C@@H]1CC[C@@H]1[C@@]3(C)C/C(=C/c4cccc([N+](=O)[O-])c4)C(=O)C(C)(C)[C@@H]3CC[C@]12C,74.9%,84.5%,103%,–,76.6%,90.5%,71%,88%,94%,68.2%,74%,88.9%,90.1%,93.2%,103%,96%,97.9%,83%,87.2%,84.5%
Cc1oc(-c2ccccc2Cl)cc1C(=O)Nc1ccc(S(N)(=O)=O)cc1,96.4%,96.1%,102%,105%,107%,97.3%,105%,103%,–,104%,96.3%,93.3%,111%,104%,104%,95.4%,95%,93.8%,–,98.6%
COc1cc(/C=N/Nc2ncnc3c2c(C)nn3-c2ccc(F)cc2)ccc1O,90.6%,102%,85.6%,–,60.5%,72.9%,97.6%,88.6%,104%,87.6%,75.8%,84.5%,95.1%,71%,106%,96.2%,114%,102%,88.1%,112%
CCCCC(=O)OC1CCCCC1C (stereo not drawn),97.3%,79.1%,111%,–,77.6%,83%,72.3%,92.4%,100%,105%,98.8%,106%,93.4%,98.7%,97%,103%,78.5%,95.4%,104%,94.6%
CN1CCN(c2ccc3nc(-c4[nH]ncc4Nc4ncnc5c4OCCCN5)[nH]c3c2)CC1,-53.9% (active),-76.4% (active),-67.3% (active),–,-29.3% (active),-26.2% (active),-63% (active),-59.3% (active),-72.5% (active),-27.6% (active),7.54% (active),-37.8% (active),-89.3% (active),-51% (active),-90.4% (active),-86.7% (active),-20.5% (active),-74.9% (active),-69.8% (active),-76.1% (active)
Nc1nc2c3ccncc3cc(-c3cccc(Cl)c3)c2c2cnccc12,66.8%,33.1%,70.4%,–,50.3%,48.4%,28.3%,21.3%,20.9%,40.5%,17.1%,52.8%,10.4%,49.5%,31.4%,30.1%,59%,45.7%,12.9%,57%
COC(=O)[C@]12CC[C@@H](C(/C=C/c3cccnc3)=N/O)[C@@H]1[C@H]1CC[C@@H]3[C@@]4(C)CC(=C/c5cccnc5)/C(=N/O)C(C)(C)[C@@H]4CC[C@@]3(C)[C@]1(C)CC2,43.1%,13.7%,76.5%,–,54.4%,43.3%,44.6%,67.8%,18%,55.6%,24.9%,45.5%,67.1%,56.7%,30.6%,72.3%,59.1%,19.3%,36.8%,39.2%
Cc1cc(C)c(NC(=O)c2sc3nc4c(cc3c2N)CCCC4)c(C)c1,59.8%,78.6%,88.7%,–,52.3%,4.49% (active),50.1%,47.3%,42.6%,70.3%,12.4%,71.8%,57.9%,48.8%,29.2%,26.9%,–,24.5%,28.8%,44.7%
C[C@@H](Oc1ccc(C(=O)NS(=O)(=O)C(C)(C)C)cc1C(F)(F)F)c1ccc(Oc2ccccc2)cn1,61.2%,72.7%,54.3%,–,63.7%,24.5%,74.8%,37.5%,48.7%,79.6%,19.9%,68.9%,-12.5% (active),54.3%,22.2%,29.8%,51.5%,22.8%,45.7%,44.4%
COc1cc(-c2c(C#N)c(-c3cccs3)nc3c2c(-c2ccccc2)nn3-c2ccccc2)ccc1O,98.4%,91.2%,96.6%,–,93.5%,69.8%,58.3%,85.4%,89.7%,85.6%,66.2%,87.8%,94.4%,80.4%,98.2%,93.5%,81.3%,89.3%,77.5%,87.2%
COc1ccc(C(=O)/C=C/c2cc(-c3cc(OC)c(OC)c(OC)c3)n[nH]2)cc1OC,71.2%,20.8%,-42.4% (active),–,42.8%,-78.5% (active),31.3%,-34.7% (active),-65.7% (active),1.8% (active),3.36% (active),-4.03% (active),-78.8% (active),-20.1% (active),–,-96.2% (active),24.6%,-7.08% (active),-17.4% (active),-75.5% (active)
